# Article PMC4336329 (PLoS ONE, 2015)
# About 2,200 (0.71%) of roughly 310,000 compounds showed an effect of 50% or more. The effect is printed as a negative number. This is one part of a sample in which strong results are shown more often than they occur.
# Molecular target: human ether-à-go-go-related gene (hERG) potassium channel (human, UniProt Q12809)
# Experiment: primary screen, population patch clamp on CHO cells stably expressing hERG; higher = less effect of the substance
# human ether-à-go-go-related gene (hERG) potassium channel, sequence (Q12809 whole entry, looked up): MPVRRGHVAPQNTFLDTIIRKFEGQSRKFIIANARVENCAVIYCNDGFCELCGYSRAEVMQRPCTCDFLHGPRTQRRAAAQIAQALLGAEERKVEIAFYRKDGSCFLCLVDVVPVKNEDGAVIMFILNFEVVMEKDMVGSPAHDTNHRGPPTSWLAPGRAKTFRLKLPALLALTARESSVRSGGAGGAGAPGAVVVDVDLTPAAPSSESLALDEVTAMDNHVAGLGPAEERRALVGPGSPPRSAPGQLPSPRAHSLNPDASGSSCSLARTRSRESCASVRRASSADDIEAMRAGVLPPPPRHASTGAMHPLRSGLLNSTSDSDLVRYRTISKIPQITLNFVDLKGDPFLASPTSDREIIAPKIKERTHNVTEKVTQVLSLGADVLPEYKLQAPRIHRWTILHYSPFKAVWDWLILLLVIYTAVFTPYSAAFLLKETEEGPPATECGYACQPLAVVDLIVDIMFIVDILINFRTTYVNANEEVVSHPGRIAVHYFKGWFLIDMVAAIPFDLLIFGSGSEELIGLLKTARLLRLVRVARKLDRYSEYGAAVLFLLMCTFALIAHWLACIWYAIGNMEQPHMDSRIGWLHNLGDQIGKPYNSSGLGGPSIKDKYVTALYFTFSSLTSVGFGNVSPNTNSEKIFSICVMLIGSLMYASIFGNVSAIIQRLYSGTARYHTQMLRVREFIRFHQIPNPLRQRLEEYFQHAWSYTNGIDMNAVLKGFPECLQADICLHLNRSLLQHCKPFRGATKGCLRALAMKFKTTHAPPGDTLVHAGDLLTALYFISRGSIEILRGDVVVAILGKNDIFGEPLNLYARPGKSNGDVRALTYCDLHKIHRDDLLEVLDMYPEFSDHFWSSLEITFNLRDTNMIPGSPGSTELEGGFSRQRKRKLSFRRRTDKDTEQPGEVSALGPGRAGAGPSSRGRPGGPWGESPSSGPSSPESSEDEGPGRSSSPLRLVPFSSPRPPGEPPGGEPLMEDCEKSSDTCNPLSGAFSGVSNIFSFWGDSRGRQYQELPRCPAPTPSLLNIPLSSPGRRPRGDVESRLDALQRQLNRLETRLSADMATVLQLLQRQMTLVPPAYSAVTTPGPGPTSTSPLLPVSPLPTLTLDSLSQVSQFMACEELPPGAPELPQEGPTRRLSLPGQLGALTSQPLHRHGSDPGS
row,SMILES,"hERG current change (%, negative = inhibition) at 1uM [%]"
1,CCc1ccc(OCC(=O)O/N=C(\N)c2cccnc2)cc1,0.0916
2,COc1ccc(NC(=O)CN2CCCC2)cc1,14.6
3,O=C(Nc1ccc(NC(=O)c2cccc([N+](=O)[O-])c2)cc1)c1cccc([N+](=O)[O-])c1,9.44
4,CC(=O)N(C(C)=O)S(=O)(=O)c1ccc(N=NN2CCCCC2)cc1,11.6
5,O=C(CSc1nc2ccccc2c(=O)n1Cc1ccco1)NCc1ccco1,-40.8
6,CN(C)C(=S)NC(=O)C12CC3(C)CC(C)(CC(C)(C3)C1)C2,12.9
7,COc1cccc(NC(C)=[N+](C)CCNS(=O)(=O)c2ccc(Cl)cc2)c1.[I-],-36.6
8,CCc1ccc2c(CN3CCOCC3)cc(=O)oc2c1,-4.5
9,O=C(CN1C(=O)NC2(CCCC2)C1=O)Nc1ccc(Cl)c(C(F)(F)F)c1,9.87
10,O=C(c1ccc(OC2CCN(C/C=C/c3ccc(F)cc3)CC2)cc1)N1CCCC1,-74.9
11,Cc1ccc2oc(=O)cc(CN3CCN(C/C=C/c4ccccc4)CC3)c2c1,-53.7
12,Fc1ccc(-c2n[nH]c(=S)c3ccccc23)cc1,9.98
13,COc1ccc(-c2[nH]ncc2CN(C)C(C)c2ccncn2)c(F)c1 (centres unmarked),1.94
14,CCC(=O)NC1CC2CCCC(C1)N2Cc1ccc(C)cc1 (centres unmarked),-11.9
15,CC1CCC(NC(=O)Cn2cnc3sccc3c2=O)CC1 (centres unmarked),3.74
16,Cl.OC(COc1ccc(Cl)cc1)CN1C2=NCCCN2c2ccccc21 (centres unmarked),-82
17,COCCOC(=O)C1=C(N)Oc2c(c(=O)oc3ccccc23)[C@@]12C(=O)Nc1ccccc12,12.1
18,CN1CCN(C(=O)c2cnn(-c3ccccc3)c2NC(=O)c2ccccc2)CC1,10.4
19,CN1CCN(c2nc(-c3ccncc3)nc3ccccc23)CC1,-64.9
20,O=C(c1ccc(-c2ccc([N+](=O)[O-])cc2)o1)N1CCCCCCC1,-6.48
21,COCCNCCOc1ccc(C(C)(C)c2ccccc2)cc1.O=C(O)C(=O)O,-2.39
22,CCOc1ccccc1NC(=O)C(OC(=O)c1ccccc1O)c1ccccc1 (centres unmarked),-2.03
23,COc1cccc(NC(=O)C(NCC(C)(C)CN(C)C)c2ccccc2)c1.O=C(O)C(=O)O (centres unmarked),-12.7
